From PubChem BioAssay come the findings set out here.

Activity calls are given as the source filed them.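 The calls were made as follows, unless noted: active = inhibition of the reporter signal at or above 50%; inactive = inhibition below 50%.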

The nature of assay [1]: inhibitors of TNFa-induced NFkB p65 translocation, primary screen, imaging, HUVEC, MLSMR starter and 10KST1 sets (AID 438;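 active = inhibition above 20% together with a positive visual image hit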;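 also: compound added about 3h40 before a 20 min TNFalpha stimulation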;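 as to inhibition: signal is the nuclear over cytoplasmic p65 intensity ratio per well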). As to conditions: HUVEC TNFa-induced p65 nuclear translocation; cell count: measured here: nuclei count (cytotoxicity indicator), at 2.08 µM; inhibition: at 2 µM, stronger effect = higher value, 0% TNFa-plus-vehicle, 100% no-TNFa wells.
Assay [2] is described as follows: inhibitors of mutant huntingtin aggregation, primary screen, imaging, exon1htt(103Q)mCFP cells, high-content imaging (AID 483;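 active = visual image review flags a hit and inhibition of aggregation exceeds 20%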;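 also: compound exposure lasted 3 days before fixation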;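 as to nuclei count: percent of the per-plate median nuclei count of sample wells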). As to conditions: exon1htt(103Q)mCFP cell line, aggregate imaging, at 2 µM; inhibition of aggregation: stronger effect = higher value; nuclei count: measured here: cell count, toxicity.
A short description of assay [3]: inhibitors of E-selectin induction by TNFa, primary screen, imaging, HUVEC, immunofluorescence, MLSMR starter and 10KST1 sets (AID 487;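 active = visually confirmed hit in the image check and inhibition above 20%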;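 as to inhibition: signal is fraction of cell area covered by stained E-selectin grains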;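 as to nuclei count: 100% = median nuclei count of all wells on the same plate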). As to conditions: HUVEC TNFalpha-induced E-selectin immunofluorescence imaging, at 2 µM; inhibition: stronger effect = higher value; nuclei count: measured here: cell number, toxicity.
The target in assay [4] is Voltage-gated potassium channel subunit beta-2 (Rattus norvegicus) (UniProt P62483). Description: KvBeta enzyme negative modulators, primary screen, biochemical, NADPH fluorescence (AID 622;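 active = fluorescence slope higher than the sample average by over 3 SD, cut at about -0.22 in these data, passing the limit was not always enough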;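 also: slope of raw intensity against log time taken from 70 to 1610 s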). To be noted: recombinant KvBeta, 4-cyanobenzaldehyde reduction, at 10 µM, stronger effect = higher value.
Voltage-gated potassium channel subunit beta-2 (Rattus norvegicus), sequence (P62483 whole entry, looked up): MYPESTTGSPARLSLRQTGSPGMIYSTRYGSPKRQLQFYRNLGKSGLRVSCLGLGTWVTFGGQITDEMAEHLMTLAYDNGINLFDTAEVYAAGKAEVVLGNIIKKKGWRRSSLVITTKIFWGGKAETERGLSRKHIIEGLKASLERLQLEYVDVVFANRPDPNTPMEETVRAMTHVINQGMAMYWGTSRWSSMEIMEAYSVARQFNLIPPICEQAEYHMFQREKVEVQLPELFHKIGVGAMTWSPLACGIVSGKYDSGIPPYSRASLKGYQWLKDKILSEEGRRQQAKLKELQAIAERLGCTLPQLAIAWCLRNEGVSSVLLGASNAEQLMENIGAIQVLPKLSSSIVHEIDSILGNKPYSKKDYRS
Assay [5] shares this target. Description: KvBeta positive modulators, primary screen, biochemical, NADPH fluorescence (AID 623;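 active = NADPH fluorescence slope more negative than the mean of all samples by about 3 SD, 99.7% confidence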;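 also: fluorescence intensity change per second fitted from 20 to 320 s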). As to conditions: Recombinant KvBeta, NADPH fluorescence decrease slope, 10 min; at 10 µM; stronger effect = lower value.
Assay [6] deals with Alpha-2C adrenergic receptor (Homo sapiens) (UniProt P18825). Description: modulators of alpha2C/GIRK thallium flux, primary screen, cell-based, HEK293 alpha2C/GIRK1/2 (AID 624;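 active = fluorescence slope after compound addition differing from the mean of all screened samples at 99.7% confidence, in either direction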;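 also: slope of fluorescence ratio to pre-addition baseline per second over 15 to 24 s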). As to conditions: thallium flux BTC fluorescence, at 10 µM, actives lie on both sides.
Alpha-2C adrenergic receptor (Homo sapiens), sequence (P18825 whole entry, looked up): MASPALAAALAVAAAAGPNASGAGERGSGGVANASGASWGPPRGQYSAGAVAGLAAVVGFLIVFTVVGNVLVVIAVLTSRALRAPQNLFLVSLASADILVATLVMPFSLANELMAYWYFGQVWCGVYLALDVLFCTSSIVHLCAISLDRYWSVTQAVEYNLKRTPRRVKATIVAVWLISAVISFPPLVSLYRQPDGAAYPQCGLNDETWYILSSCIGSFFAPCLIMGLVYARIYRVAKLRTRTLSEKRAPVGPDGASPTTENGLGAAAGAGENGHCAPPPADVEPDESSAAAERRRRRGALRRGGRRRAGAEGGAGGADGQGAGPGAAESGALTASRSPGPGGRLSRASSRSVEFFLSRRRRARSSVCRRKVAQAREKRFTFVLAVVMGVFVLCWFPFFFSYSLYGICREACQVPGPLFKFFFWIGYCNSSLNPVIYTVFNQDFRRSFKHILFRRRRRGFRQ
The nature of assay [7]: inhibitors of Sendai virus-induced IRF3 signaling, primary screen, TLR/RLR signaling modifier project, cell-based, Sendai virus stimulus, luciferase, 10K MLSCN set (AID 602276;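 active = inhibition at or above 50% at 10 µM; inactive = inhibition below 50%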;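 also: firefly luciferase from ISG56 promoter only with Renilla not read in this screen; 0% = Sendai virus plus DMSO and 100% = medium plus DMSO without virus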). As to conditions: HEK293 RL24 IRF3 luciferase reporter, at 10 µM, stronger effect = higher value.
A short description of assay [8]: inhibitors of poly I:C-induced TLR3 signaling, primary screen, cell-based, poly I:C stimulus, luciferase, 10K MLSCN set (AID 602277). As to conditions: HEK293-TLR3 RL24 IRF3 luciferase reporter, at 10 µM, stronger effect = higher value. On the technique in general: In a reporter assay the amount or activity of a reporter protein is the signal.

The term inhibition denotes the drop in the measured response relative to a control, in per cent. Regarding `OCCNCC(O)Cn1ccc2ccccc21` (centres undefined), the cell count in assay [1] was determined as 410. Besides, the inhibition in assay [1] is -8.2% (inactive); in assay [3] it was -53.1% (inactive); in assay [7], 12.3% (inactive); in assay [8], 16.7% (inactive). Also, in assay [2], the inhibition of aggregation was -0.3% (inactive). Also, the nuclei count in assay [2] was found to be 84.3%; in assay [3] it was 181%. Further, in assay [4], the fluorescence slope was -0.624 (inactive). For the same compound, in assay [5], the NADPH fluorescence slope was -5e-05 (inactive). Also, the slope in assay [6] is 0.007 (inactive).

With `COc1ccc(C2=CC(=O)OC3(CCCCC3)O2)cc1`, the cell count in assay [1] came out at 390. Further, the inhibition in assay [1] was -5.3% (inactive); in assay [3], -152% (inactive); in assay [7] it was 13% (inactive); in assay [8] it was 22.7% (inactive). The inhibition of aggregation in assay [2] is -4.6% (inactive). Also, the values for the nuclei count in assay [2] and in assay [3] were 99.3% and 115%, respectively. In addition, in assay [4], the fluorescence slope is -0.475 (inactive). The NADPH fluorescence slope in assay [5] was -8.9e-05 (inactive). In assay [6], the slope is 0.0046 (inactive).

Consider `COc1ccc2[nH]c(=O)c(CN(Cc3cccs3)Cc3nnnn3C(C)(C)C)cc2c1`, for which the cell count in assay [1] worked out at 713. For the same compound, the inhibition is 29.2% (inactive) in assay [1], 12.5% (inactive) in assay [3], 10% (inactive) in assay [7] and 7.17% (inactive) in assay [8]. Also, in assay [2], the inhibition of aggregation is 1.1% (inactive). The nuclei count in assay [2] turned out to be 111%; in assay [3], 88.8%. The fluorescence slope in assay [4] is -0.417 (inactive). Further, the NADPH fluorescence slope in assay [5] was -3.6e-05 (inactive). Also, in assay [6], the slope was 0.00579 (inactive).

In the case of `Nc1nc2n(n1)C(c1cccc(Cl)c1)CC(c1ccc(F)cc1)N2` (centres undefined), in assay [1], the cell count came to 678. In addition, the inhibition is -12.4% (inactive) in assay [1], -13.6% (inactive) in assay [3], 11.8% (inactive) in assay [7] and 25.8% (inactive) in assay [8]. In assay [2], the inhibition of aggregation was -13.4% (inactive). Moreover, the results for the nuclei count in assay [2] and in assay [3] were 100% and 106%, respectively. The fluorescence slope in assay [4] is -0.42 (inactive). Moreover, the NADPH fluorescence slope in assay [5] was -3.8e-05 (inactive). In addition, in assay [6], the slope is 0.00636 (inactive).

As to `CCCNC(=O)C1=C(C)C(=O)OC12CCC(C)CC2` (centres undefined), in assay [1], the cell count was found to be 666. In addition, the inhibition in assay [1] is 1.6% (inactive); in assay [3], -28.8% (inactive); in assay [7] it was 3.82% (inactive); in assay [8], 12% (inactive). Also, in assay [2], the inhibition of aggregation was -3.8% (inactive). In addition, the nuclei count in assay [2] and in assay [3] was 115% throughout. Also, in assay [4], the fluorescence slope was -0.589 (inactive). Further, in assay [5], the NADPH fluorescence slope was 1.9e-05 (inactive). The slope in assay [6] was 0.00681 (inactive).

For the compound `CCn1c(SCC(=O)Nc2nc(C)cs2)nnc1-c1ccco1`, the cell count in assay [1] came to 339. In addition, the inhibition in assay [1] was 0.4% (inactive); in assay [3], -93.6% (inactive); in assay [7], 8.27% (inactive); in assay [8], 23.4% (inactive). Moreover, in assay [2], the inhibition of aggregation is -8.5% (inactive). Also, the nuclei count in assay [2] and in assay [3] was 114% throughout. In addition, the fluorescence slope in assay [4] was -0.316 (inactive). Also, in assay [5], the NADPH fluorescence slope is -2.7e-05 (inactive). Besides, in assay [6], the slope was 0.00755 (inactive).

In the case of `CN1CCN(c2ncnc3c2cnn3-c2ccc(Cl)cc2)CC1`, the cell count in assay [1] amounted to 688. The inhibition in assay [1] was -8.5% (inactive); in assay [3] it was -27.8% (inactive); in assay [7], 15.5% (inactive); in assay [8], 6.85% (inactive). For the same compound, the inhibition of aggregation in assay [2] was -0.6% (inactive). In addition, the nuclei count in assay [2] worked out at 116%; in assay [3], 122%. Moreover, in assay [4], the fluorescence slope is -0.591 (inactive). Also, in assay [5], the NADPH fluorescence slope is 1.6e-05 (inactive). The slope in assay [6] was 0.00771 (inactive).

`COc1ccc(OC)c(C(=O)c2ccc(C(=O)O)cc2)c1`: in assay [1], the cell count is 415. The inhibition in assay [1] is 10.6% (inactive); in assay [3], -71.4% (inactive); in assay [7], 16.7% (inactive); in assay [8], 18.4% (inactive). Further, the inhibition of aggregation in assay [2] is -5.3% (inactive). Moreover, the nuclei count in assay [2] was 100%; in assay [3] it was 110%. The fluorescence slope in assay [4] is -0.508 (inactive). In addition, the NADPH fluorescence slope in assay [5] is -2.9e-05 (inactive). In addition, in assay [6], the slope was 0.00489 (inactive).

Turning to `S=C(NCC1CCCO1)n1nnc2ccccc21` (centres undefined), the cell count in assay [1] is 718. In addition, the inhibition in assay [1] is -5.9% (inactive); in assay [3], 52% (inactive); in assay [7] it was 12.9% (inactive); in assay [8], 13.5% (inactive). In addition, the inhibition of aggregation in assay [2] was -2.9% (inactive). In addition, the nuclei count came out at 94.6% in assay [2] and 92.8% in assay [3]. The fluorescence slope in assay [4] is -0.399 (inactive). The NADPH fluorescence slope in assay [5] was 4.6e-05 (inactive). The slope in assay [6] is 0.00794 (inactive).

`CCN(CC)Cc1nc2c(c(=O)[nH]1)C1(CCCCC1)Cc1ccccc1-2`: in assay [1], the cell count was determined as 443. The inhibition in assay [1] was 9.9% (inactive); in assay [3] it was -17% (inactive); in assay [7] it was 10% (inactive); in assay [8] it was 10.5% (inactive). The inhibition of aggregation in assay [2] was -2.4% (inactive). For the same compound, the nuclei count was 89.3% in assay [2] and 101% in assay [3]. Further, in assay [4], the fluorescence slope was -0.589 (inactive). Further, the NADPH fluorescence slope in assay [5] is -5.5e-05 (inactive). Besides, the slope in assay [6] is 0.00352 (inactive).

As for `CN1CCN(c2nc(-c3ccncc3)nc3ccccc23)CC1`, in assay [1], the cell count is 324. In addition, the inhibition in assay [1] is -13.1% (inactive); in assay [3], -133% (inactive); in assay [7] it was 11.9% (inactive); in assay [8] it was 15.9% (inactive). Moreover, in assay [2], the inhibition of aggregation was -19.7% (inactive). Besides, the nuclei count in assay [2] was found to be 51.3%; in assay [3], 120%. The fluorescence slope in assay [4] is -0.41 (inactive). The NADPH fluorescence slope in assay [5] is -3.7e-05 (inactive). Further, the slope in assay [6] was 0.00562 (inactive).

On to `CCCNC(=O)Nc1ccccc1C(=O)Nc1ccc(OC)cc1`, for which the cell count in assay [1] is 351. In addition, the inhibition in assay [1] was 8.1% (inactive); in assay [3], 25.8% (inactive); in assay [7], -1.84% (inactive); in assay [8] it was 30.5% (inactive). Also, the inhibition of aggregation in assay [2] is -15.5% (inactive). In addition, the nuclei count in assay [2] turned out to be 104%; in assay [3], 108%. For the same compound, the fluorescence slope in assay [4] is -0.445 (inactive). For the same compound, in assay [5], the NADPH fluorescence slope is -1.6e-06 (inactive). Moreover, the slope in assay [6] is 0.00585 (inactive).

With `CCn1cc(C(=O)NCc2ccccc2OC)c(=O)c2cc(S(=O)(=O)N(C)C)ccc21`, the cell count in assay [1] amounted to 665. The inhibition in assay [1] is -5.5% (inactive); in assay [3] it was -39.5% (inactive); in assay [7], 13.2% (inactive); in assay [8], 23.7% (inactive). For the same compound, in assay [2], the inhibition of aggregation is 7.5% (inactive). For the same compound, the nuclei count was 74.5% in assay [2] and 113% in assay [3]. Moreover, in assay [4], the fluorescence slope was -0.425 (inactive). Moreover, the NADPH fluorescence slope in assay [5] is -4e-05 (inactive). In assay [6], the slope is 0.00524 (inactive).

Take `CCc1cc2c(=O)c(-c3nc4ccccc4[nH]3)coc2c(CN2CCC(C)CC2)c1O`: the cell count in assay [1] is 708. For the same compound, the inhibition is -7.9% (inactive) in assay [1], 15.3% (inactive) in assay [3], 7.38% (inactive) in assay [7] and 5.36% (inactive) in assay [8]. For the same compound, the inhibition of aggregation in assay [2] was 11.5% (inactive). For the same compound, the figures for the nuclei count in assay [2] and in assay [3] were 102% and 107%, respectively. Also, the fluorescence slope in assay [4] is -0.552 (inactive). Further, the NADPH fluorescence slope in assay [5] was -3.1e-05 (inactive). In assay [6], the slope is 0.00554 (inactive).
